Assay outcomes deposited in PubChem by several laboratories.
CSC inhib – cancer stem cell inhibition; hit rate 1.1% among 300,000; cancer stem cell-like cells viability, luminescence; inhibition, % at 7.5 µM; in the data active = inhibition above about 75%; tested in HMLE shEcad cells
Jurkat NFkB inh – inhibitors of the PMA/ionomycin-induced NF-kB reporter in Jurkat cells. hit rate 0.53% among 330,000. PMA/ionomycin-induced NF-kB luciferase reporter, luminescence. inhibition, % at 4 µM; in the data active = inhibition above about 50%
Mdm2-MdmX inh – inhibitors of human Mdm2/MdmX interaction; O15151+Q00987; SaOS-2 split-luciferase Mdm2/MdmX complementation, luminescence; inhibition, % at 8 µM; hit rate 3% among 330,000; AID 485346;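 active = inhibition of at least 50% at 8 µM in the primary screen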
Target sequence (O15151 whole entry, looked up): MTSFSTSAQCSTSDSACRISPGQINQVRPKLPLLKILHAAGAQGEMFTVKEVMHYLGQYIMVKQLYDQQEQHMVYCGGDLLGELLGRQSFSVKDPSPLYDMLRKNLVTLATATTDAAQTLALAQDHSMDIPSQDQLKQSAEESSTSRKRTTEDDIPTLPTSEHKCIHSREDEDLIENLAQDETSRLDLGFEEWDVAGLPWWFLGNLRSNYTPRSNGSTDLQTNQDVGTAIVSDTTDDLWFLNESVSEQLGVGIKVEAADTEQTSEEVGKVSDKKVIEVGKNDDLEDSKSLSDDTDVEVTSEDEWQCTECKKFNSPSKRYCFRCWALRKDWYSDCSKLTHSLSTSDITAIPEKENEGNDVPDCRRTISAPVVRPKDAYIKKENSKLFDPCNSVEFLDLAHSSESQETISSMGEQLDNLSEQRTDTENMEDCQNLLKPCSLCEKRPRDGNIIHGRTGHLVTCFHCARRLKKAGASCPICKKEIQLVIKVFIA
Target sequence (Q00987 whole entry, looked up): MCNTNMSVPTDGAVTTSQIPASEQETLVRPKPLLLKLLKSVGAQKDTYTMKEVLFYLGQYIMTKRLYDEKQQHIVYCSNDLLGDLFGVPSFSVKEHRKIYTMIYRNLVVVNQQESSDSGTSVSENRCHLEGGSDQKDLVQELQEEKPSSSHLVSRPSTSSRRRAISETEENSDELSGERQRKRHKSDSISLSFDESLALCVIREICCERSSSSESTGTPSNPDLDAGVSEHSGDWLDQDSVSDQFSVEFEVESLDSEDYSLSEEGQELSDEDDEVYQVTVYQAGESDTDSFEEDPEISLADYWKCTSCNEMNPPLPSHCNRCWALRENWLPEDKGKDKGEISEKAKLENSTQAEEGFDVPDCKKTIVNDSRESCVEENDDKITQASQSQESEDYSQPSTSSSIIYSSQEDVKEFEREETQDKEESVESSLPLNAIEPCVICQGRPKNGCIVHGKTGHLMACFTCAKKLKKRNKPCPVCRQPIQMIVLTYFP
697 NFkB inh – inhibitors of the PMA/ionomycin-induced NF-kB reporter in 697 B cells; 697 B-cell NF-kB luciferase reporter, 16 h; hit rate 0.33% among 330,000; inhibition, % at 4 µM; in the data active = inhibition above about 35%
Gli-Sufu antag – Gli-Sufu pathway antagonism; Sufu-KO-LIGHT fibroblasts, Gli luciferase reporter luminescence; AID 588413; inhibition, % at 5 µM; hit rate 0.74% among 340,000;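 active = inhibition above about 55%, limit read from the data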;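 also: 0% = DMSO-treated cells and 100% = wells with medium but no cells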
aSyn UTR inh – 5' untranslated region of α-synuclein, MLPCN primary screen; alpha-synuclein 5'UTR reporter, inhibitor activity; inhibition, % (tested at 7.5 µM); hit rate 0.82% among 300,000; in the data active = inhibition above about 60%;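 also: H4 neuroglioblastoma cells stably carrying SNCA 5'UTR luciferase fusion; 0% = DMSO wells and 100% = positive control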
Gli-Sufu confirm – confirmation of Gli-SUFU pathway antagonists; AID 602428; inhibition, % at 5 µM; shares compounds with Gli-Sufu antag; Sufu-KO-LIGHT cells, Gli luciferase reporter, luminescence; hit rate 40% among 2,500;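 active = mean inhibition at 5 µM reaching about 45%, limit read from the data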;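 also: plate controls were DMSO-treated cells for no effect and wells lacking cells for full effect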
SufuKO cytotox – cytotoxicity counter-screen for Gli-SUFU antagonists; shares compounds with Gli-Sufu antag; Sufu-KO-LIGHT cells cytotoxicity, ATP luminescence; cytotoxicity, % at 5 µM; hit rate 32% among 2,500; AID 651994;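 active = mean cytotoxicity at 5 µM above about 25%, limit read from the data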;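 also: cells exposed to compound overnight for roughly 16 to 18 hours; plate controls were DMSO wells with cells for no effect and medium without cells for full effect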
Wnt3a counter – Wnt3a reporter inhibition counter-screen; AID 651995; inhibition, % at 6.25 µM; shares compounds with Gli-Sufu antag; Wnt-LIGHT cells, Wnt3a-driven luciferase reporter, luminescence; hit rate 20% among 2,500;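 active = mean inhibition above about 25%, limit read from the data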
Numbers without * were called inactive; / = not tested or not shown. Most compounds without a hit are left out; they make up all but 4.5% or so of the library.

SMILES | CSC inhib | Jurkat NFkB inh | Mdm2-MdmX inh | 697 NFkB inh | Gli-Sufu antag | aSyn UTR inh | Gli-Sufu confirm | SufuKO cytotox | Wnt3a counter
C/C(=N\NC(=O)C(=O)Nc1cccc(Cl)c1)c1ccncc1 | 36.5 | 13.1 | -5.5 | -10.6 | 61.0* | 1.1 | 59.5* | 35.0* | 13.2
CC(=O)N=c1c(C#N)cc2c(=O)n3ccccc3nc2n1CCCOC(C)C | 6.0 | 2.6 | -13.3 | 4.6 | 9.8 | -18.5 | / | / | /
Cc1noc(C)c1NC(=O)Nc1ccc2c(c1)CC(=O)N([C@@H](C)CO)C[C@@H](C)[C@@H](CN(C)C(=O)Nc1cccc3ccccc13)O2 | -7.2 | -1.1 | -11.9 | -7.0 | -2.1 | / | / | / | /
CC(C)OCCCN(C)C1CCN(S(=O)(=O)c2csc(C(N)=O)c2)CC1 | 2.9 | 3.1 | 12.3 | 5.4 | 11.8 | 4.3 | / | / | /
COc1ccc(C2=C3C(=O)OCC3Cc3ncn(Cc4ccccc4)c32)cc1 (centres undefined) | -20.0 | 9.5 | 6.4 | 19.1 | 4.5 | / | / | / | /
Cc1cc(NC(=O)COC(=O)c2ccccc2NCCO)no1 | -13.3 | 7.3 | -6.9 | 4.7 | -2.6 | / | / | / | /
CC(C)(C)[C@@H]1COC(=O)[C@@H](NC(=O)OCC2c3ccccc3-c3ccccc32)C/C=C\C[C@@H](CC(=O)NCCO)C(=O)N1 | -4.9 | 0.0 | -9.3 | 19.6 | 26.6 | / | / | / | /
CCN(CC)CCNc1ccc(C)c2sc3ccc(O)cc3c(=O)c12 | / | / | / | / | 66.8* | / | 68.8* | 12.1 | -44.8
CCN(Cc1ccncc1)C(=O)C1CCN(S(=O)(=O)c2cccs2)CC1 | -13.6 | -4.3 | 5.4 | 12.8 | 98.9* | -5.5 | 13.2 | 18.3 | 9.9
Nc1nc(SCc2cccnc2)c2ncn(C3OC(CO)C(O)C3O)c2n1 (centres undefined) | / | / | / | / | 3.5 | / | / | / | /
Cn1c(O)c(N=NC(=O)CNC(=O)c2cccnc2)c2ccccc21 | -12.8 | 3.6 | 8.1 | 10.9 | 51.1 | 8.2 | 25.2 | 0.5 | 3.9
COc1ccc(NS(=O)(=O)c2cc(NC(=O)c3ccc(=O)[nH]c3)ccc2N2CCOCC2)cc1 | / | -10.5 | 6.5 | 0.0 | 0.8 | 6.6 | / | / | /
O=C(NCC1CCCO1)c1nn2c(C(F)(F)F)cc(-c3ccc(Br)o3)nc2c1Br (centres undefined) | / | 8.5 | 6.8 | 19.3 | 56.4* | 2.6 | 17.9 | 15.3 | -2.4
O=C(Oc1c(Cl)cc(Cl)c2cccnc12)N1CCCCC1 | -8.7 | 5.6 | 0.3 | 12.7 | -15.4 | 4.8 | / | / | /
O=C(OCCNc1ncc(C(F)(F)F)cc1Cl)c1ccc(S(=O)(=O)N2CCOCC2)cc1 | -6.6 | 2.9 | -2.4 | 13.5 | 5.8 | 16.9 | / | / | /
Cc1cc(C)cc(SCc2noc(C(=O)NCCC(C)C)c2C(=O)NCCC(C)C)c1 | 16.7 | 1.1 | 10.0 | 19.2 | 8.4 | 15.4 | / | / | /
CCOC(=O)CSc1c(-c2cccs2)[nH]c2ccccc12 | 10.6 | 2.7 | 27.1 | 2.3 | 52.2 | 32.8 | 65.1* | 4.5 | 14.3
NCCCCCc1nnc(SCc2ccc(Cl)c(Cl)c2)o1 | 13.6 | 1.8 | -14.1 | 12.8 | 10.6 | -1.4 | / | / | /
Cc1nnc(SCC(=O)Nc2ccccc2F)n1-c1ccc(F)cc1 | 5.4 | -2.4 | 9.3 | 13.9 | 4.0 | -16.9 | / | / | /
c1ccc(-c2oc3ncnc(NCCCN4CCOCC4)c3c2-c2ccccc2)cc1 | 24.9 | 5.0 | 16.3 | 8.6 | 11.4 | 25.6 | / | / | /
NC(=O)CC(NC(=O)c1ccccc1)c1ccc(N2CCN(c3ccccc3)CC2)c([N+](=O)[O-])c1 (centres undefined) | 1.8 | 23.3 | 10.0 | -2.7 | 37.5 | 17.3 | / | / | /
Cc1ccc(S(=O)(=O)N2C[C@@H]3CCCC[C@@H]3[C@@H](C)[C@H]2c2cn(Cc3ccccc3)c3ncccc23)cc1 | / | / | 41.3 | 13.4 | 78.5* | / | 85.8* | 39.9* | 32.6*
CCOC(=O)[C@H](CCc1ccccc1)N[C@@H](C)C(=O)N1[C@H](C(=O)O)C[C@@H]2CCC[C@@H]21 | -5.2 | 2.7 | -14.2 | 2.0 | 7.1 | 21.7 | / | / | /
O=C(Nc1nccs1)c1ccc(Br)cc1 | -4.2 | -51.3 | -74.4 | -71.4 | -7.4 | -160.8 | / | / | /
Cc1ncc(CO)c(/C=N/NC(=O)c2cc(Br)ccc2O)c1O | 13.0 | -1.9 | 14.2 | 8.7 | 96.2* | -6.2 | 9.2 | 21.5 | 3.1
